From PubChem BioAssay
Active and inactive are the calls of the source.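 The calls were made as follows: active = inhibition above 50%, about 3 SD of the validation set; inactive = the rest.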

molecular target: Integrin beta-1 (Homo sapiens) + Integrin alpha-4 (Homo sapiens) (UniProt P13612+P05556); test: inhibition of HUTS-21 binding to VLA-4, pilot screen, VLA-4 allosteric modulator project, U937 cells, HUTS-21 mAb, flow cytometry, validation set (AID 2674); settings: HUTS-21 LIBS mAb binding, at 6.7 µM, stronger effect = higher value, binding induced by LDV ligand;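 also: antibody binding induced by the VLA-4 ligand LDV present at three times its Kd; 0% = LDV ligand with antibody and no compound and 100% = antibody without LDV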
Sequence (P05556 whole entry, looked up): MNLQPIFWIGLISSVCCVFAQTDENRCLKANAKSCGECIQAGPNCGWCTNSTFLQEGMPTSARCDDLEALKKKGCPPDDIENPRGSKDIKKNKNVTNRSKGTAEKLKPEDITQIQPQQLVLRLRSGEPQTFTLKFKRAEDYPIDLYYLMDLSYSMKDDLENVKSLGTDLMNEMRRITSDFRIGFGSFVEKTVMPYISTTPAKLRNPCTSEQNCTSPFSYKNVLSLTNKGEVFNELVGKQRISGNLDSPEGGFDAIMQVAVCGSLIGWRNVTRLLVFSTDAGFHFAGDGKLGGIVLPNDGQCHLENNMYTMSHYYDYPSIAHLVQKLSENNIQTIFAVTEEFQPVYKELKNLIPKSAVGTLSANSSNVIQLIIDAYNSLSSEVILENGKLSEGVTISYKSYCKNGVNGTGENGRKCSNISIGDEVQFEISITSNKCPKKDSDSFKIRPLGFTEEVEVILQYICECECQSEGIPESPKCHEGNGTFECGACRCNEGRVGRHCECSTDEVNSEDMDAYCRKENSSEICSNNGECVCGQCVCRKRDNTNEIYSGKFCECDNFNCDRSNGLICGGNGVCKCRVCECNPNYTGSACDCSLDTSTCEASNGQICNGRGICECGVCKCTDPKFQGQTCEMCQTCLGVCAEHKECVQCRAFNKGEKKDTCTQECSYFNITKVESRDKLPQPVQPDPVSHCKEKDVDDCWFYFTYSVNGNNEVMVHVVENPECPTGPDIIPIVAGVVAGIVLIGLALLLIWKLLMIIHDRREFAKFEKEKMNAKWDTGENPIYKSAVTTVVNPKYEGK
Sequence (P13612 whole entry, looked up): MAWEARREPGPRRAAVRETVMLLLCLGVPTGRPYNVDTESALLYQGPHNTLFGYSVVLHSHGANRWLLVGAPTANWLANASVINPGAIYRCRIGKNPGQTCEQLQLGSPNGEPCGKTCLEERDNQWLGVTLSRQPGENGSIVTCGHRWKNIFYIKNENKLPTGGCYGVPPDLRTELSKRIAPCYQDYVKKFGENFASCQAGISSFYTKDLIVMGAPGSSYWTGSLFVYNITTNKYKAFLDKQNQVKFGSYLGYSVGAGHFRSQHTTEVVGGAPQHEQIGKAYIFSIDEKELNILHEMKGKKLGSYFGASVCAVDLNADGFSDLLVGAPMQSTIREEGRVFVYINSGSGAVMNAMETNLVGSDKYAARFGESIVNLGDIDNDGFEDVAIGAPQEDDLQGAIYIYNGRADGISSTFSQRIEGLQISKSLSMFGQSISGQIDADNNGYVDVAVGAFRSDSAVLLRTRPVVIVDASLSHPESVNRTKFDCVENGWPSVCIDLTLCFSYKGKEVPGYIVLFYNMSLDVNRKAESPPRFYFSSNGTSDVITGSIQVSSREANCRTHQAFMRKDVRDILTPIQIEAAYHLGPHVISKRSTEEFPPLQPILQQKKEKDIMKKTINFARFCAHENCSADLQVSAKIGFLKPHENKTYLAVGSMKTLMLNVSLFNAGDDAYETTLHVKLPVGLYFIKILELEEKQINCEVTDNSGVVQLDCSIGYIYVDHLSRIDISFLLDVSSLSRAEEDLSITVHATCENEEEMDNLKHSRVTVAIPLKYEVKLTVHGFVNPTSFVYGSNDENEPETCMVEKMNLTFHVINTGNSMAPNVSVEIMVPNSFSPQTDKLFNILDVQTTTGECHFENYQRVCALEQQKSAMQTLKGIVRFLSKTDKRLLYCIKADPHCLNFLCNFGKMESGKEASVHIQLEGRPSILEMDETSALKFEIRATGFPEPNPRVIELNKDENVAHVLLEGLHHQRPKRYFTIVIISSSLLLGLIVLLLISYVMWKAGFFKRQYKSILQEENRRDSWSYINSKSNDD

inhibition, inactive:
Cc1ccc2[nH]c3c(c2c1)CN(C)CC3 9.09%
COc1ccc2[nH]c3c(c2c1)CCn1c-3nc2ccccc2c1=O 2.56%
CC(=O)O[C@H]1CSC[C@H]1NC(=O)c1ccccc1 -7.7%
CC(=O)Oc1ccc2occ(/C=N/c3cc(=O)[nH]c(=S)[nH]3)c(=O)c2c1 7.22%
O=C(O)CCSc1nc2ccccc2s1 -9.57%
CCOc1ccc(C(=O)/C=C/c2cc(OC)c(OC)c(OC)c2)cc1 -0.24%
COC(=O)c1cc(OC)c(OC)c(OC)c1[N+](=O)[O-] -0.24%
COC(=O)c1[nH]c2ccccc2c1NC(=O)CN1CCN(C/C=C/c2ccccc2)CC1 -42.2%
Cc1ncc([N+](=O)[O-])n1CC(C)O (stereo not given) 8.15%
Clc1ccccc1CN1CCc2sccc2C1 6.55%
CC[C@]1(O)C[C@@H]2CN(CCc3c([nH]c4ccccc34)[C@@](C(=O)OC)(c3cc4c(cc3OC)N(C)[C@H]3[C@@](O)(C(=O)OC)[C@H](OC(C)=O)[C@]5(CC)C=CCN6CC[C@]43[C@@H]65)C2)C1 23.1%
O=C(CCCN1CC=C(n2c(=O)[nH]c3ccccc32)CC1)c1ccc(F)cc1 5.36%
CCOc1cccc(N2C(=O)CC(N(CCc3ccc(OC)c(OC)c3)C(=O)CC)C2=O)c1 (stereo not given) 0%
COC(=O)C1=C(C)NC(C)=C(C(=O)OC)C1c1ccccc1[N+](=O)[O-] 5.36%
CC(COc1ccccc1)NC(C)C(O)c1ccc(O)cc1 (stereo not given) -496%
